Assay results reported in PubChem BioAssay AID1347416 (National Center for Advancing Translational Sciences (NCATS), 2020).
Out of some 4,100 compounds screened, about 1,600 (39%) were called active. Not shown: some 25% with an inconclusive outcome. The call rests on the fitted dose curve; in most records, active means well fitted inhibition curve with a large enough effect; inconclusive means small, poorly fitted or top-dose-only effect; inactive means no such curve, though single readings can be large or run the other way. The list shows a part of the results. A call without a number means that no potency is given here.

test: qHTS Validation assay for Inhibitors of Plasmodium falciparum Dd2 growth in vitro; further: nearly all actives have a fitted effect of over 70% in size; conditions: P. falciparum Dd2 in RBCs, SYBR Green growth, 72 h; series mostly up to 28.7 µM
Method in brief: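 P. falciparum Dd2-infected red blood cells (2.5% hematocrit, 0.3% parasitemia) grown 72 h at 37 °C under 5% O2 with compounds in a titration, 29 uM to 0.5 nM final. Growth read as SYBR Green-1 fluorescence after ~16 h lysis; artesunate 300 nM as positive control.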
Potency means the concentration at half of the fitted maximal effect.

Structure (SMILES) | Potency
CC(C)(C)CC(C)(C)c1ccc(O)c(CN2CCN(CCC#N)CC2)c1 | 0.842 µM (active)
Cc1ccc(C)c(CN2C(=O)c3ccccc3S(=O)(=O)c3ccc(C(=O)NCCc4ccc(Cl)cc4)cc32)c1 | 7.5 µM (active)
Cc1nnc2n1CCC(N(C)S(=O)(=O)c1cn(C)cn1)CC2 (configuration not stated) | inactive
COc1cncc(-c2cc(C(=O)NCc3cccnc3)c3c(c2)N(C)CCO3)c1 | inactive
COc1cccc(NC(=O)c2sc3nc(C)c(C(=O)Nc4ccc(C)cc4C)c(-c4cccs4)c3c2N)c1 | 5.96 µM (active)
COc1ccc(C)cc1NC(=O)N1c2ccccc2CC1c1nc(C2CC2)no1 (configuration not stated) | inactive
CC1(c2ccccc2)N(Cc2cccnc2)C(=O)OC12CCN(C(=O)Cc1ccc(Cl)cc1)CC2 (configuration not stated) | 13.3 µM (active)
Cc1cc(=O)n(CC(=O)NCc2ccccc2Br)c(N(C)Cc2ccccc2)n1 | inactive
C/C(=N\NC(=O)c1cccc(Br)c1)c1ccccn1 | 4.73 µM (active)
COc1cccc(C(=O)N2CCC3(CC2)CCN(CCc2ccccc2)c2ccccc2O3)c1 | inactive
CCN1CCN(C(=O)c2ccc3c(c2)N(Cc2ccccc2F)C(=O)c2ccccc2S3=O)CC1 (configuration not stated) | 0.842 µM (active)
COc1ccc(C(=O)NC2(C(F)(F)F)C(=O)NC(C)=C2C#N)cc1 (configuration not stated) | inactive
COC(=O)c1c(C(=O)OC)c(-c2ccc(C)cc2)n2c1CS(=O)(=O)C2 | inactive
COc1ccc(OC)c(S(=O)(=O)NCCc2sc(C)nc2C)c1 | inactive
Cc1cnc(C(=O)N[C@@H]2CCC[C@@H]2C(=O)NCc2ccc3c(c2)OCO3)cn1 | inactive
Cc1cnc(CC2CCN(S(=O)(=O)c3ccccc3)CC2)n1Cc1ccccc1 | 5.31 µM (active)
CCCNC(=O)N1CCC(N2C(=O)[C@H](OCCOC)[C@@H]2c2ccncc2)CC1 | inactive
CCOc1ccc(-c2cn3c(n2)sc2cc(C(=O)NC(C)C45CC6CC(CC(C6)C4)C5)ccc23)cc1 (configuration not stated) | 5.96 µM (active)
O=C(Nc1ccc2c(N3CCCCC3)ncnc2c1)c1cc(F)cc(F)c1 | 1.88 µM (active)
Cc1cc(NC(=O)CSc2ccc3nnc(-c4cccc(F)c4)n3n2)no1 | 5.96 µM (active)
Cc1cccc(C)c1-n1ncc(C(=O)NCCCN2CCC(C)CC2)c1C1CCN(C(=O)OC(C)(C)C)CC1 | 15 µM (active)

Structure (SMILES) | Potency
ClC(Cl)(Cl)c1nc2ccccc2n2nncc12 | 2.11 µM (active)
CCCc1nc2nc(C)c(NS(=O)(=O)c3ccc(F)cc3)c(=O)n2[nH]1 | inactive
O=C(CCC1CCN(S(=O)(=O)c2ccccc2)CC1)NCc1ccc(F)cc1 | inactive
CC(C)c1ccc(CN2CC(CNc3cccnc3)C3(C2)CN(c2ccccc2)C3)cc1 (configuration not stated) | 4.85 µM (active)
CCOC(=O)c1ccc(Nc2nnc(C(C)(C)C)c(=O)[nH]2)cc1 | 13.3 µM (active)
CC1=C[C@@H](CNC(=O)c2cnccn2)[C@H](C(C)C)C[C@H]1Cc1nc2ccc(F)cc2[nH]1 | inactive
Cc1ccsc1C(=O)N1CCC(n2cc(-c3nc(C(C)C)no3)nn2)CC1 | inactive
CCCCCCC(O)(c1ccc(OC)cc1)C(CN1CCOCC1)c1ccccc1 (configuration not stated) | 4.22 µM (active)
C=CCO[C@@H]1CCN2C(=O)c3cc(-c4cc(Cl)ccc4OC)ccc3NC(=O)[C@H]12 | inactive
CCCCC(=O)Nc1nc(C)c(-c2csc(Nc3cc(OC)ccc3OC)n2)s1 | 9.44 µM (active)
CC(C)Cn1c(-c2ccco2)nc2c(c(=O)c3ccccc3n2C)c1=O | 9.44 µM (active)
Cc1ccc(CN2COc3cc(C)c4c(oc(=O)c5ccccc54)c3C2)cc1 | 1.33 µM (active)
COc1ccc(C2C=C(c3ccccc3)Nc3nc(NS(=O)(=O)c4ccccc4)nn32)cc1 (configuration not stated) | inactive
CCCS(=O)(=O)NCCc1ncc(C)n1C(C)C | inactive
COc1cc2nc(NCc3ccc(C)cc3)n3nc(-c4ccccc4)nc3c2cc1OC | 0.266 µM (active)
Nc1nc(-c2ccccn2)nc(N)c1Cc1ccccc1F | 13.3 µM (active)
O=C(NCCc1c[nH]c2ccccc12)[C@@H]1C[C@H]2C(=O)NCCCCCCN(C(=O)c3ccco3)[C@H]2C1 | 10.6 µM (active)
Cc1ccc(OCc2nc(C3CN(C(=O)c4ccc5nc[nH]c5c4)C3)no2)cc1 | inactive
COc1ccc(CC(=O)N2CCC(Oc3ncccc3C(=O)N3CCCCC3)C2)cc1 (configuration not stated) | 9.44 µM (active)
Cc1cc(Cl)ccc1-c1ccc(CNC2CN(C(=O)OC(C)(C)C)C2)cc1 | inactive
CCOC(=O)Cn1c(=O)c2c(nc(N3CCCCC3)n2C)n(C)c1=O | inactive

Structure (SMILES) | Potency
O=C1COc2ccc(-c3ccc(Cl)cc3)nc2CN1Cc1ccccc1 | inactive
CN(CC1CCOCC1)C(=O)c1cccc(Cl)c1 | inactive
CSc1nnc(-c2cc3ccccc3cc2O)n1C | 7.5 µM (active)
Cc1nccn1CC(=O)N1C[C@@H](COCC2CC2)[C@H](c2ccncc2)C1 | inactive
COc1ccc(-c2nnc(C[C@@H]3C[C@@H](C(C)C)[C@H](CNCc4cccnc4)C=C3C)o2)cc1 | 6.68 µM (active)
COc1ccc2nc(C[C@@H]3C[C@@H](C(C)C)[C@H](CNCc4ccccn4)C=C3C)[nH]c2c1 | 0.769 µM (active)
CCc1ccc(CNC(=O)c2cc3cc4ccc(OC)cc4nc3o2)cc1 | inactive
O=C(CCC[C@H]1NC[C@@H]2C[C@H]1CN(Cc1ccccc1)C2)NCCCN1CCCc2ccccc21 | 10.6 µM (active)
COc1cc2nc(NCc3ccccc3)n3nc(-c4ccccc4)nc3c2cc1OC | 0.422 µM (active)
CCO[C@@H]1OC(C(=O)N2CCN(Cc3ccc4c(c3)OCO4)CC2)=C[C@H](c2cn(C(C)=O)c3ccccc23)[C@H]1CCCO | 9.44 µM (active)
Cc1ccc(-c2nnc(Nc3ccc(O)cc3)c3ccccc23)cc1S(=O)(=O)N1CCN(C)CC1 | 6.68 µM (active)
CCOc1ccc(NC(=O)c2oc3ccccc3c2NC(=O)c2cc(C)cc(C)c2)cc1 | inactive
COc1ccc(Cl)cc1NC(=O)c1sc(-n2nc(C)c(Cc3ccccc3)c2C)nc1C | inactive
COc1cccc(C(=O)N2CCCC(Cc3noc(-c4ccncc4)n3)C2)c1 (configuration not stated) | inactive
O=C(NCc1nc2ccccc2[nH]1)C1=C[C@@H](c2ccccc2)C[C@@H](OCCCCO)O1 | inactive
Cc1ccc(C)c(NC(=O)CN(C)C(=O)c2ccc(-c3ccc(Cl)cc3)o2)c1 | 4.73 µM (active)
Cc1nc(C)c(C(=O)N2CC(Oc3ccc(-c4noc(-c5ccccc5)n4)cc3)C2)s1 | inactive
CSCc1noc(Cc2c(C)nn(-c3ccccc3)c2C)n1 | inactive
COc1ccc(C(=O)NCc2nc(-c3cccc(C)c3)no2)cc1OC | inactive
O=[N+]([O-])c1ccc(N2CCN(C(=S)NC3CCCCC3)CC2)cc1 | 1.88 µM (active)
